Our source for the outcome values is PubChem BioAssay AID588848 (Broad Institute, 2011).

The structures appear in SMILES notation. Measured potencies and affinities stand elsewhere. Records with an inconclusive call do not appear. Active and inactive are the calls of the source.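 Rule for the calls: active = fitted half-maximal inhibiting dose no more than ten times the top valid dose tested; inconclusive = flat activity from -30 to -70%, or unreliable curve fit; inactive = the rest.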

The target of this assay is CAAX prenyl protease 2 (Homo sapiens) (UniProt Q9Y256). Kind of assay: human Rce1 protease inhibitors, dose response, biochemical, plate reader, dry powder samples (AID 588848). Particulars: yeast membranes expressing human Rce1, fluorogenic peptide cleavage; series mostly up to 30 µM.
Sequence of CAAX prenyl protease 2 (Homo sapiens) (Q9Y256 whole entry, looked up): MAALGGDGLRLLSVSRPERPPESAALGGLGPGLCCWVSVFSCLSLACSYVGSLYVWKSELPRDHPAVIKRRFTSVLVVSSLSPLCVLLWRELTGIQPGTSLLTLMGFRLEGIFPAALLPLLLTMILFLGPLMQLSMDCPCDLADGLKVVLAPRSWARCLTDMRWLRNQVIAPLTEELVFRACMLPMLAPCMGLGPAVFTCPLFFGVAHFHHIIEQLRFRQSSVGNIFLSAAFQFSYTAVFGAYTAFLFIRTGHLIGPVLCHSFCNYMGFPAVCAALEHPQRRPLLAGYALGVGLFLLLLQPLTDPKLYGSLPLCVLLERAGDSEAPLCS
Regarding `CCCOc1ccc(-c2c(C(=O)N/N=C/c3cccs3)nnn2-c2nonc2N)cc1`, the compound was called inactive.

In the case of `Cc1ccc(SCc2c(C(=O)N/N=C/c3ccccc3)nnn2-c2nonc2N)cc1`, the compound was called inactive.

For the compound `CCOc1cccc(-c2c(C(=O)N/N=C/c3cccs3)nnn2-c2nonc2N)c1`, the outcome was inactive.

For `Nc1nonc1-n1nnc(C(=O)N/N=C/c2cccc(Cl)c2)c1CSc1ccc(Cl)cc1`, the result was inactive.

As to `Cc1ccc(NC(=O)CCc2ccc(S(=O)(=O)NC3CCCCC3)cc2)cc1`, the outcome was inactive.

In the case of `COc1ccc(-n2c(SCc3ccc([N+](=O)[O-])cc3)nnc2-c2ccc(C)cc2)cc1`, the outcome was inactive.

As to `Cc1cccc(-c2nnc(SCc3ccc(C#N)cc3)n2Cc2ccco2)c1`, the compound was called inactive.

Turning to `Cc1cc(N2CCN(C(c3ccccc3)c3ccccc3)CC2)n2ncnc2n1`, the compound was classed as inactive.

`CC(C)c1c(C(=O)N/N=C/c2cccc3ccccc23)nnn1-c1nonc1N`: the compound was called inactive.

`CN(C(=O)COC(=O)c1cn(-c2ccccc2)nc1-c1ccccc1)C1CCS(=O)(=O)C1` (stereo not given): the call was inactive.
